Source: PubChem BioAssay (Tox21)
Records with an inconclusive call do not appear. Where a call stands in place of a potency, no number is given. Active and inactive are the calls of the source. Unless noted, calls follow the shape of the dose curve; as a rule, active = well fitted curve in the direction sought with a large enough effect in the repeat runs; inconclusive = weak or mixed curves; inactive = no such curve, though single readings can be large; an effect the other way counts as inactive or inconclusive.

Legend:
[1] = qHTS assay to identify small molecule antagonists of the glucocorticoid receptor (GR) signaling pathway - cell viability counter screen (AID 720693); also: nearly all actives have a fitted effect of over 55% in size; also: potency is read from the fitted curve at half-maximal effect
[2] = qHTS assay for identifying genotoxic compounds that show differential cytotoxicity against isogenic chicken DT40 cell lines with known DNA damage response pathways - wild type cell line (AID 743012); also: nearly all actives have a fitted effect of over 60% in size; also: potency is read from the fitted curve at half-maximal effect
Summary of the method: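 First, wild type DT40 cells were plated at 300 per well and equilibrated about 0.5 h at 37 C/5% CO2. Next, compounds in DMSO were added and exposure lasted 40 h. Finally, CellTiter-Glo was added for 30 min at room temperature and luminescence recorded.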

[3] = qHTS assay for identifying genotoxic compounds that show differential cytotoxicity against isogenic chicken DT40 cell lines with known DNA damage response pathways - Rev3 mutant cell line (AID 743014); also: nearly all actives have a fitted effect of over 55% in size; also: potency is read from the fitted curve at half-maximal effect
[4] = qHTS assay for identifying genotoxic compounds that show differential cytotoxicity against isogenic chicken DT40 cell lines with known DNA damage response pathways - Rad54/Ku70 mutant cell line (AID 743015); also: nearly all actives have a fitted effect of over 60% in size; also: potency is read from the fitted curve at half-maximal effect
[5] = qHTS assay to identify small molecule antagonists of the androgen receptor (AR) signaling pathway - cell viability counter screen (AID 743033; also: nearly all actives have a fitted effect of over 45% in size)
[6] = target: Androgen receptor (Homo sapiens) (UniProt P10275); assay: qHTS assay to identify small molecule antagonists of the androgen receptor (AR) signaling pathway (AID 743035; active = well fitted inhibition curve with a large enough effect in the signal ratio in the repeat runs, not every such curve was filed as active; the % refers to the signal ratio; also: potency is read from the fitted curve at half-maximal effect)
Chain of Androgen receptor (Homo sapiens) (P10275 whole entry, looked up): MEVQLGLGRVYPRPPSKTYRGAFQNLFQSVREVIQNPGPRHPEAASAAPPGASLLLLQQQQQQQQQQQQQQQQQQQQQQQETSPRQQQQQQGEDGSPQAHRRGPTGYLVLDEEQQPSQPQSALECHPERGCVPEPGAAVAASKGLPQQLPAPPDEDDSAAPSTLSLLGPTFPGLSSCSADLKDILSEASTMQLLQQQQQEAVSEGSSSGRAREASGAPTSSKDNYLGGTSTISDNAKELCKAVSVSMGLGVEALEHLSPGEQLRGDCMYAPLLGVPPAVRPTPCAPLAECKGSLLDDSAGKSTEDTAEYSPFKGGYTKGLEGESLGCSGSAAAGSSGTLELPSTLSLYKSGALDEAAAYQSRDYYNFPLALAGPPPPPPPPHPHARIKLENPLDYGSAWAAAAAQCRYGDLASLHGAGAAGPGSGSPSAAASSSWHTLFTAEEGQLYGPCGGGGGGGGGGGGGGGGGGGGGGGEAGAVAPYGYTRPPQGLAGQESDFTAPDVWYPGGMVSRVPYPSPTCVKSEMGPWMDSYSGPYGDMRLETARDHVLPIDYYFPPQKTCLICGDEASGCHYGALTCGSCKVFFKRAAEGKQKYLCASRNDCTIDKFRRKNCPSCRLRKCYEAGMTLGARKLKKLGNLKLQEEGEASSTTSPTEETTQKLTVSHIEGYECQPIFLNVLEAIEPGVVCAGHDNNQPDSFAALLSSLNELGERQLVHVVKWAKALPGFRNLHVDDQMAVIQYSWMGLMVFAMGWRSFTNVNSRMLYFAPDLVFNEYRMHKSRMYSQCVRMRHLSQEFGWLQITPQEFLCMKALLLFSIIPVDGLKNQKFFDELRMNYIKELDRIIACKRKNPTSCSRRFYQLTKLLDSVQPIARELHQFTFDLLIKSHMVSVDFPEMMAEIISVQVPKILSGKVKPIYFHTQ
Summary of the method: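 Beta-lactamase FRET read (2 h RT incubation with LiveBLAzer B/G) following 16 h of compound plus R1881 treatment of AR-UAS-bla HEK293 cells, which had been pre-incubated 4 h at 37C.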

[7] = target: Androgen receptor (Homo sapiens) (UniProt P10275); assay: qHTS assay to identify small molecule agonists of the androgen receptor (AR) signaling pathway using the MDA cell line (AID 743040; also: nearly all actives have a fitted effect of over 20% in size)
Summary of the method: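 Cells plated, 5 h at 37C/0% CO2; compound or DMSO pinned; 16 h at 37C; ONE-Glo added; luminescence measured after 30 min at room temperature. Reporter line: MDA-kb2 with MMTV-luciferase responsive to AR and GR.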

[8] = qHTS assay to identify small molecule antagonists of the androgen receptor (AR) signaling pathway using the MDA cell line - cell viability counter screen (AID 743041; also: nearly all actives have a fitted effect of over 45% in size)
Summary of the method: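 Cells were plated at 3,000 per well and left 5 h. Compounds in DMSO were then pinned in, followed by R1881. After 16 h at 37C, CellTiter-Fluor fluorescence gave viability.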

[9] = target: Androgen receptor (Homo sapiens) (UniProt P10275); assay: qHTS assay to identify small molecule antagonists of the androgen receptor (AR) signaling pathway using the MDA cell line (AID 743042; also: nearly all actives have a fitted effect of over 55% in size)
Summary of the method: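 Antagonist mode: compounds plus R1881 agonist added to MDA-kb2 AR-luc cells, incubated 16 h at 37C. Luciferase reporter luminescence quantified, with multiplexed CellTiter-Fluor readout for cell viability.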

[10] = target: Androgen receptor (Homo sapiens) (UniProt P10275); assay: qHTS assay to identify small molecule agonists of the androgen receptor (AR) signaling pathway (AID 743036; active = well fitted activation curve with a large enough effect in the signal ratio in the repeat runs, with a control signal flat, not every such curve was filed as active; the % refers to the signal ratio)
Summary of the method: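 Quantitative HTS of the Tox21 10K library in HEK293 cells bearing a stably integrated UAS-controlled beta-lactamase reporter. Compound exposure lasted 16 h at 37C. Reporter activity was detected by FRET substrate fluorescence after 2 h at room temperature.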

Row | SMILES | Potency [1] | Potency [2] | Potency [3] | Potency [4] | Potency [5] | Potency [6] | outcome [7] | Potency [8] | Potency [9] | outcome [10]
1 | CCOc1ccccc1O | inactive | inactive | inactive | inactive |  |  |  |  |  | 
2 | NC(=O)c1ccccc1C(N)=O | inactive | inactive | inactive | inactive | inactive | inactive | inactive | inactive | inactive | 
3 | O=C(O)c1ccncc1 | inactive | inactive | inactive | inactive | inactive | inactive | inactive | inactive | inactive | inactive
4 | CCCCCCOC(=O)c1ccccc1 | inactive | 68.6 µM (active) | 61.1 µM (active) | 61.1 µM (active) |  |  |  |  |  | 
5 | CCCCC(CC)COCCC#N (configuration not stated) | inactive | inactive | inactive | inactive | inactive |  |  |  |  | 
6 | CCc1ccc(C(=O)C(C)CN2CCCCC2)cc1 (configuration not stated) | inactive | 11.9 µM (active) | 11.9 µM (active) | 16.8 µM (active) | inactive |  |  |  |  | 
7 | O=C(Nc1ccccc1)c1cc([N+](=O)[O-])ccc1Cl | inactive | 68.6 µM (active) | 68.6 µM (active) | 68.6 µM (active) | inactive | 24.5 µM (active) | inactive | inactive | inactive | inactive
8 | CC1(COc2ccc(CC3SC(=O)NC3=O)cc2)CCCCC1 (configuration not stated) | 23.9 µM (active) | 10.6 µM (active) | 23.7 µM (active) | 11.9 µM (active) | inactive |  |  |  |  | 
9 | Clc1cccc(C(c2ccc3nc[nH]c3c2)n2ccnc2)c1 (configuration not stated) | inactive | 21.1 µM (active) | 26.6 µM (active) | 26.6 µM (active) | inactive |  | inactive | inactive |  | 
10 | O=C(O)c1ccc(O)c(O)c1 | inactive | inactive | inactive | inactive | inactive | inactive | inactive | inactive | inactive | inactive
11 | CCCCCCCCOCCCN | inactive | 4.33 µM (active) | 6.86 µM (active) | 6.86 µM (active) | inactive | inactive | inactive | inactive | inactive | 
12 | Nc1ccc(F)cc1F | inactive | inactive | inactive | inactive | inactive | inactive | inactive | inactive | inactive | inactive
13 | O=[N+]([O-])c1cccc(I)c1 | inactive | inactive | inactive | inactive | inactive |  |  | inactive |  | 
14 | Cc1cc(SC2=C(O)C[C@@](CCc3ccc(N)cc3)(C(C)C)OC2=O)c(C(C)(C)C)cc1CO | inactive | inactive | inactive | inactive | inactive | inactive | inactive | inactive | inactive | 
15 | CCOc1ccc2c(c1)C(C)CC(C)(C)N2 (configuration not stated) | inactive | 27.3 µM (active) | 54.5 µM (active) | 48.6 µM (active) | inactive |  | inactive | inactive | inactive | inactive
16 | O=C(O)c1cccc(C(=O)O)c1C(=O)O | inactive | inactive | inactive | inactive | inactive | inactive | inactive | inactive | inactive | inactive
17 | NC(=O)c1ccccc1 | inactive | inactive | inactive | inactive | inactive | inactive | inactive | inactive | inactive | inactive
18 | Nc1ccccc1Nc1ccccc1 | 55.1 µM (active) | 19.4 µM (active) | 8.66 µM (active) | 15.4 µM (active) | inactive |  |  | inactive |  | 
19 | CCCC(=O)OCCC(C)C | inactive | inactive | inactive | inactive | inactive | inactive | inactive | inactive | inactive | inactive
20 | CCOCCn1c(N2CCCN(C)CC2)nc2ccccc21 | inactive | inactive | inactive | inactive | inactive | inactive | inactive | inactive | inactive | 
21 | CC(C)(Cc1c[nH]c2ccccc12)NCC(O)COc1ccccc1C#N (configuration not stated) | inactive | 9.44 µM (active) | 13.3 µM (active) | 16.8 µM (active) | inactive |  |  |  |  | 
22 | CCCN(C1CCN(C(=O)C2CCNCC2)CC1)[C@@H]1CCc2ccc(OC)cc2C1 | inactive | 15.4 µM (active) | 15.4 µM (active) | 19.3 µM (active) | inactive |  | inactive |  | inactive | inactive
23 | Cc1c(Nc2ncccc2C(=O)O)cccc1C(F)(F)F | inactive | 12.7 µM (active) | inactive | 11.4 µM (active) | inactive |  |  | inactive |  | 
24 | CCCc1nc(C)c2c(=O)[nH]c(-c3cc(S(=O)(=O)N4CCN(CC)CC4)ccc3OCC)nn12 | inactive | inactive | inactive | inactive | inactive | inactive |  | inactive | inactive | 
25 | CCCOC(C)=O | inactive | inactive | inactive | inactive | inactive |  | inactive | inactive | inactive | inactive
26 | CC(=O)S[C@H](C(=O)N[C@H]1Cc2ccccc2[C@H]2CCC[C@@H](C(=O)O)N2C1=O)C(C)C | inactive | inactive | inactive | inactive | inactive |  |  | inactive |  | 

Row | SMILES | Potency [1] | Potency [2] | Potency [3] | Potency [4] | Potency [5] | Potency [6] | outcome [7] | Potency [8] | Potency [9] | outcome [10]
27 | O=C1c2ccccc2C(=O)c2c1ccc(O)c2O | inactive | inactive | inactive | inactive | inactive |  |  |  |  | 
28 | O=C(OC1C[C@H]2CC[C@@H](C1)[N+]21CCCC1)C(O)(c1ccccc1)c1ccccc1 (some centres not stated) | inactive | inactive | inactive | inactive | inactive |  | inactive | inactive | inactive | inactive
29 | CC(C(=O)O)c1ccc2c(c1)Cc1cccnc1O2 (configuration not stated) | inactive | inactive | inactive | inactive | inactive |  | inactive | inactive | inactive | 
30 | FC(F)(Cl)C(F)(Cl)Cl | inactive | inactive | inactive | inactive | inactive | inactive | inactive | inactive | inactive | inactive
31 | Cc1ccc(NC(=O)c2ccc(CN3CCN(C)CC3)cc2)cc1Nc1nccc(-c2cccnc2)n1 | inactive | 15 µM (active) | 11.9 µM (active) | 13.3 µM (active) | inactive |  | inactive | inactive |  | 
32 | CC[C@H](NC(C)C)[C@H](O)c1ccc(O)c2[nH]c(=O)ccc12 | inactive | inactive | inactive | inactive | inactive | inactive | inactive | inactive | inactive | inactive
33 | C/C=C1\[C@H]2C=C(C)C[C@]1(N)c1ccc(=O)[nH]c1C2 | inactive | inactive | inactive | inactive | inactive |  |  | inactive |  | 
34 | CCC1=C(C)CN(C(=O)NCCc2ccc(S(=O)(=O)NC(=O)NC3CCC(C)CC3)cc2)C1=O (configuration not stated) | inactive | inactive | inactive | inactive | inactive | inactive | inactive | inactive | inactive | 
35 | Cc1nc2sccn2c(=O)c1CCN1CCC(=C(c2ccc(F)cc2)c2ccc(F)cc2)CC1 | inactive | 7.5 µM (active) | 13.3 µM (active) | 13.3 µM (active) | inactive |  |  |  |  | 
36 | CCCCCCCCCCCCCCCCC(=O)O | inactive | inactive | inactive | inactive | inactive |  | inactive | inactive | inactive | inactive
37 | Cc1c(Cl)cccc1[N+](=O)[O-] | inactive | inactive | inactive | inactive | inactive |  |  | inactive |  | 
38 | CC(C)=CCC[C@H](C)CCO | inactive | 54.5 µM (active) | 48.6 µM (active) | 19.3 µM (active) | inactive |  |  | inactive |  | 
39 | CCOC(OCC)OCC | inactive | inactive | inactive | inactive | inactive |  |  | inactive |  | 
40 | COc1cccc([C@H](O)C2CCN(CCc3ccc(F)cc3)CC2)c1OC | inactive | 27.3 µM (active) | 1.72 µM (active) | 4.33 µM (active) | inactive |  |  | inactive |  | 
41 | Cc1cc(C)n(CO)n1 | inactive | inactive | inactive | inactive | inactive |  |  | inactive |  | 
42 | O=C(O)COCC(=O)O | inactive | inactive | inactive | inactive | inactive |  |  | inactive |  | 
43 | CC(O)CN (configuration not stated) | inactive | inactive | inactive | inactive | inactive |  |  | inactive |  | 
44 | CC(C)Cc1nccs1 | inactive | inactive | inactive | inactive | inactive |  |  | inactive |  | 
45 | O=[N+]([O-])c1ccccc1CCO | inactive | inactive | inactive | inactive | inactive |  |  | inactive |  | 
46 | CC(=O)Nc1ccn(C2COC(COC(=O)c3ccccc3)O2)c(=O)n1 (configuration not stated) | inactive | 9.44 µM (active) | 13.3 µM (active) | 11.9 µM (active) | inactive |  |  | inactive |  | 
47 | OCC(O)c1ccccc1 (configuration not stated) | inactive | inactive | inactive | inactive | inactive |  |  | inactive |  | 
48 | C=CCCC | inactive | inactive | inactive | inactive | inactive |  |  | inactive |  | 
49 | CCCCCO | inactive | inactive | inactive | inactive | inactive |  |  | inactive |  | 
50 | Cc1ccc(NC=O)c(C)c1 | inactive | inactive | inactive | inactive | inactive |  |  | inactive |  | 
51 | CCCCCCCCCCCCN1CCOCC1 | inactive | 27.3 µM (active) | 8.63 µM (active) | 19.3 µM (active) | inactive |  |  | inactive |  | 
